Screens: PubChem, National Center for Advancing Translational Sciences (NCATS)
Rab9 prom act – Rab9 promoter activation. Huh7 Rab9 promoter-luciferase reporter, luminescence, 24 h. Potency, µM (highest dose often 9.22 µM), for inactives: at the highest dose activation, negative = inhibition, usual class: activators. 320,000 compounds, 2.8% hits. AID 485297; note: % of control where 0% means no effect; nearly all actives have a fitted effect of over 60% in size
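Using Huh7 cells stably transfected with Rab9 promoter–luciferase, compounds were incubated 24 h at 37 °C, 5% CO2; luciferase luminescence was read 10 min after reagent addition.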
NPC1 promoter act – activators of NPC1 promoter; Potency, µM (series often up to 9.22 µM), inactives show at the top dose activation, usual class: activators; Huh7 NPC1 promoter luciferase reporter, 24 h; AID 485313; 320,000 compounds, 2.4% hits; note: % of control where 0% means no effect; nearly all actives have a fitted effect of over 60% in size
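NPC1 promoter–luciferase Huh7 cells; 24 h compound; luminescence.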
FLuc counter – firefly luciferase modulation, counter-screen for miR-21 project. P08659. purified FLuc, Km substrates, luminescence inhibition. Potency, µM (titrated, usually from 57.5 µM), inactives show top-dose activity change, negative = inhibition, hits mostly inhibitors. 360,000 compounds, 6.9% hits. AID 588342;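 note: plate controls were vehicle for no effect and reference inhibitor for full effect; nearly all actives have a fitted effect of over 55% in size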
Target sequence (P08659 whole entry, looked up): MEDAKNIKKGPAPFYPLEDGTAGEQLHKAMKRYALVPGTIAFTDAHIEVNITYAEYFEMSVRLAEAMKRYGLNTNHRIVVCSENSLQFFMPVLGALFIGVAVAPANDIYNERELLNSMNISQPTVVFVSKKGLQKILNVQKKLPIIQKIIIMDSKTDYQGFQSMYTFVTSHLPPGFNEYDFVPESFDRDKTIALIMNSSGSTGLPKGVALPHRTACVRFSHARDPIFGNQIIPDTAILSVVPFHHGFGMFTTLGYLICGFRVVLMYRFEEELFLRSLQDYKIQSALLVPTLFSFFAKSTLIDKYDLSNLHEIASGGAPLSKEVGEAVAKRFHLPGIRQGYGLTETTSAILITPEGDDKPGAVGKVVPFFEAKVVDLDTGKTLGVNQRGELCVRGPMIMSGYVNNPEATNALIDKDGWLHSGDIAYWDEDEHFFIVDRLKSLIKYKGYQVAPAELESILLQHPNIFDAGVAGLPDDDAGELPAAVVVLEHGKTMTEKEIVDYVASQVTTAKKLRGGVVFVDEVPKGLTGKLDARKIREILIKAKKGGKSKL
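Purified P. pyralis luciferase (10nM final) with 10uM D-luciferin and 10uM ATP (Km levels) in 50mM Tris acetate pH 7.5, 10mM Mg acetate, 0.01% Tween-20, 0.05% BSA; qHTS 6-point titration, ~60 µM downward; luminescence read.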
Luc counter – blocks Kinase-Glo luciferase, a counter-screen artifact; Q27757; Kinase-Glo luciferase, ATP luminescence, 8 min; Potency, µM (highest dose often 38.3 µM), for the others: at the top dose activity change, negative = inhibition, actives largely listed as inhibitors; 200,000 compounds, 0.28% hits; AID 1379; note: % is set by controls: 0 for no effect and ±100 for the full control effect; nearly all actives have a fitted effect of over 60% in size
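Compound is pinned into ATP-containing buffer (10 uM ATP, imidazole pH 7.2, 7 mM MgCl2). Kinase-Glo luciferase reagent is then added. Light output is recorded following an 8-min room-temperature incubation.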
ELG1 genotoxic – induces genotoxicity in HEK293T cells with luciferase-tagged ELG1; HEK293T ELG1-luciferase reporter, luminescence, 16 h; Potency, µM (titrated, usually from 46 µM), for inactives: at the top dose activity change, positive = activation, usual class: activators; 330,000 compounds, 1.3% hits; AID 504466; note: % of control where 0% means no effect; nearly all actives have a fitted effect of over 60% in size
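Luminescence read-out: rising ELG1-luciferase signal, reflecting elevated ELG1 protein under genetic stress, flags genotoxic compounds. Cells were treated for 16 hr at 37 °C before ONE-Glo detection.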
SMN2 splice enh – increases expression of the SMN2 splice variant; Potency, µM (titrated, usually from 46.1 µM), inactives show top-dose activity change, positive = activation, actives largely listed as activators; HEK293 SMN2-luciferase splicing reporter, luminescence, 30-36 h; AID 1458; 210,000 compounds, 2.8% hits; note: % of control where 0% means no effect; nearly all actives have a fitted effect of over 55% in size
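qHTS luciferase splicing reporter: luminescence rises when SMN2 exon 7 is included in transfected HEK293 cells. Compound exposure lasted 30-36 h at 37C, with 4.5 mM final sodium butyrate as control, followed by a ONE-Glo read.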
* = called active by the depositor; ? = inconclusive; nt = no result shown; [ ] = another dose, or the depositor's remark. Rows were chosen to be rich in hits. Some 7.4% of all compounds tested hit in one or more screens of this group. Calls come from the whole dose curve; as a rule, active = well fitted curve in the direction sought with a large enough effect; inconclusive = small, poorly fitted or top-dose-only effect, or another doubt; inactive = no such curve, though single readings can be large; an effect the other way counts as inactive or inconclusive. Potency is the fitted concentration of half-maximal effect.

SMILES	Rab9 prom act	NPC1 promoter act	FLuc counter	Luc counter	ELG1 genotoxic	SMN2 splice enh
COc1ccc(C(CCN(Cc2ccc(OC)c(OC)c2)C(C)=O)C(C)C)cc1 (stereo not drawn)	-2%	-1%	3%	nt	-4%	nt
CCc1cccc(NC(=S)N(CCOC)C(C)c2ccco2)c1 (stereo not drawn)	2%	-3%	1%	nt	0%	nt
Cn1c(O)c(N=NC(=O)c2ccco2)c2ccccc21	2.2µM*	4µM*	4.8µM*	-13%	?	10µM*
Cc1cc(C(=O)OCC(=O)NC2CCC(C)CC2)c(C)o1 (stereo not drawn)	0%	0%	-3%	nt	0%	nt
CCn1c(NCc2ccccc2Cl)nc2ccccc21	29%	19%	19µM*	0%	1%	?
O=C(Nc1ccc(Cl)cc1)Nc1cccc2nsnc12	?	?	4.8µM*	nt	?	nt
COc1ccc(NC(=O)CSc2nnc(NC(=O)Nc3ccc(OC)cc3)s2)cc1	nt	nt	0.38µM*	nt	nt	nt
COc1ccc(C2CC(c3cccs3)=NN2S(C)(=O)=O)cc1 (stereo not drawn)	?	?	?	nt	14%	nt
COC(=O)C1CCN(C(=O)/C=C/c2ccc(OC)cc2)CC1	1.1µM*	0.28µM*	21µM*	0%	2.3µM*	nt
O=C(O)c1ccc(Nc2nc(-c3cc4ccccc4oc3=O)cs2)cc1O	2%	8%	4.8µM*	1%	9%	1%
Cc1nc(C(=O)Nc2ccccc2)sc1C(=O)Nc1ccccc1	3.5µM*	3.5µM*	13µM*	nt	19%	nt
COc1cccc(NC(=O)c2ccc3nc(Cc4ccccc4)oc3c2)c1	nt	nt	-17%	nt	nt	nt
O=C(NCCc1ccccc1)c1n[nH]c2ccccc12	3.5µM*	2.5µM*	11µM*	-3%	?	11µM*
COc1ccc2cc(C(=O)Nc3ccccc3)sc(=O)c2c1OC	29%	-1%	8%	1%	16%	19%
Cc1cccc(NC(=O)CSCC(=O)OCc2ccccn2)c1	3%	-1%	0%	nt	0%	nt
Cc1ccc(Nc2nc(CSc3nnc(-c4ccccc4C)n3C)cs2)cc1	?	?	1.9µM*	nt	3%	nt
COc1ccc(/C=C/C(=O)Oc2ccc(C)cc2)cc1	10%	-3%	12µM*	nt	-1%	nt
CCNCCCNCCCCNCCCNCC	nt	nt	nt	-1%	nt	nt
COc1ccc(OC)c2sc(N3CCCCC3)nc12	21%	29%	19µM*	-3%	18µM*	?
CCOC(=O)CC1=NN(c2ccccc2)C(=O)C1	1%	-1%	-2%	1%	-2%	5%
Cc1ccc(-c2nsc(SCC(=O)NCC3CCCO3)n2)cc1 (stereo not drawn)	29%	20%	17µM*	0%	-3%	-51%
COc1ccc(S(=O)(=O)NC(C)C)cc1C(=O)N1CCOCC1	-2%	-4%	0%	1%	0%	6%
COc1ccc(-c2cc3nc(C)cc(C)n3n2)cc1	3.5µM*	3.2µM*	7.6µM*	10%	?	10µM*
c1ccc(Nc2nc(-c3ccncc3)cs2)cc1	4%	0%	?	-2%	15%	?
COc1ccc(Cl)cc1NC(=O)CN(C)C(=O)c1cc2c(s1)CCC(C)C2 (stereo not drawn)	0%	-6%	-4%	nt	-8%	nt
SMILES	Rab9 prom act	NPC1 promoter act	FLuc counter	Luc counter	ELG1 genotoxic	SMN2 splice enh
COc1ccc(NC(=O)c2ccccc2[N+](=O)[O-])cc1	18%	13%	-10%	2%	7%	20%
CC(=O)N1CCOc2ccc(S(=O)(=O)NCC3CCC(C(=O)Nc4ncccc4C)CC3)cc21 (stereo not drawn)	-7%	-2%	1%	nt	7%	nt
O=C(Cc1ccccc1)N(Cc1cccnc1)c1nc2c(F)cc(F)cc2s1	nt	nt	-12%	nt	nt	nt
O=C(Cn1cc(SCc2cccc(Cl)c2)c2ccccc21)N1CCOCC1	?	21%	19µM*	-30%	9%	nt
COc1ccc(Cl)cc1NC(=O)CSc1nnc2[nH]c(=O)cc(-c3ccccc3)n12	nt	nt	1.2µM*	nt	nt	nt
O=C(c1cc(COc2c(F)cccc2F)on1)N1CCC(c2ccccc2F)C1 (stereo not drawn)	?	29%	15µM*	-3%	?	nt
Cc1ccnc(NC(=O)CCC2CCCCC2)c1	?	?	11µM*	-2%	8.2µM*	?
COc1ccc(-c2cc3c(=O)n(CC(=O)N4CCN(C)CC4)ncn3n2)cc1	5µM*	?	2.4µM*	nt	?	nt
CC(C)NC(=O)c1[nH]nc2c1CCc1ccccc1-2	3.5µM*	?	19µM*	nt	?	nt
COc1ccc2c(c1)Cc1sc(NC(=O)c3ccco3)nc1-2	1.8µM*	2µM*	3.4µM*	-3%	13%	11µM*
Cc1ccc(-n2ncc3c(NC4CCCCCC4)ncnc32)cc1	nt	nt	0.95µM*	nt	nt	nt
CC12CCC(C(=O)Nc3ccncc3)(CC1O)C2(C)C (stereo not drawn)	4%	-5%	2%	nt	1%	nt
O=C(NCc1ccco1)c1noc2c1CCCC2	27%	17%	-10%	-5%	2%	-3%
C/C=C(/C)C(=O)Nc1cccc(C2=NOC3(C2)C[C@H](C(N)=O)N(C(=O)Cc2ccc([N+](=O)[O-])cc2)C3)c1 (stereo partly drawn)	-1%	-1%	5%	nt	5%	nt
COc1ccccc1-c1nnn(CC#N)n1	-8%	-4%	1%	-1%	-1%	-9%
CCn1c(=S)sc2c(=O)n(CC(=O)Nc3ccccc3C(F)(F)F)c(C)nc21	2%	-3%	2%	nt	-1%[9.26 µM]	nt
Cc1cn(CCC(=O)Nc2ccc(N3CCOCC3)cc2)c2ccccc12	?	?	13µM*	nt	?	nt
Cc1ccc(OCC(=O)c2cc(C)n(-c3ccccc3)c2C)c([N+](=O)[O-])n1	-6%	-3%	19µM*	-3%	-4%	-58%
O=C(C[C@@H]1C/C=C\C[C@@H](Cc2ccc(F)cc2)C(=O)OC[C@@H](Cc2ccccc2)NC1=O)N[C@H](CO)Cc1ccccc1	nt	nt	nt	nt	10%	nt
COc1ccc(/C=C/C(=O)c2ccc(O)cc2)cc1COc1ccc(F)cc1	2%	-2%	15µM*	nt	-1%	nt
Cc1c(C(=O)Nc2ccc(Cl)cc2)c2ccccn2c1CCc1ccncc1	?	?	3µM*	-2%	3%	-3%
c1cncc(-c2csc(-c3cccnc3)n2)c1	1%	-5%	?	nt	-9%	nt
Cn1c(=O)[nH]c(=O)c2c1nc(N1CCOCC1)n2CCSc1nc2ccccc2[nH]1	-8%	2%	10%	-2%	0%	-9%
COc1ccc(-c2nnc(SCC(=O)NC3CCCCC3)o2)cc1	2%	-6%	?	nt	5%	nt
